The list is not random: actives were taken first. Their share in the collection is about 1.8%.
PrPC TRFRET: inhibitors of human cell surface prion protein PrPC | TR-FRET read-out | inhibition, % at 13.8 µM | 370,000 tested, 0.43% active | AID 720596; in the data active = inhibition above about 24%; note: 0% = median of the test wells and 100% = reference compound wells
Yp Topo-I inh: Y. pestis Topo-I inhibition via cleavage products. Y. pestis Topo-I cleavage product accumulation, plate reader. activity, % at 10 µM. 360,000 tested, 0.064% active; in the data active = activity above about 50%, passing the limit was not always enough
VHR inh abs: blocks human VHR1 dual specificity phosphatase | recombinant VHR phosphatase, pNPP absorbance | inhibition, % at 13.3 µM | AID 1654 | 290,000 tested, 0.52% active | P51452; in the data active = inhibition above about 50%
CCHF vOTU inh-1: CCHFV vOTU protease inhibition; Pep-AMC fluorescence; inhibition, % at 11.5 µM; 370,000 tested, 0.55% active; note: 0% = vehicle wells with enzyme and 100% = no enzyme wells
BH1578 lux ind: inducers of Vibrio cholerae quorum light production without autoinducers; V. cholerae BH1578 lux reporter, luminescence, 6 h; activation, % at 18.7 µM; 350,000 tested, 0.16% active; in the data active = activation mostly above about 9.7%, no sharp cut-off
MazEF act: increases E. coli MazEF RNase cleavage of RNA | P0AE70 | FAM/BHQ RNA-DNA oligo cleavage fluorescence, 5 h | activation, % at 20 µM | 350,000 tested, 0.32% active | AID 504720; in the data active = activation above about 50%
CCHF vOTU inh-2: confirmation of CCHF virus vOTU protease inhibitors; shares compounds with CCHF vOTU inh-1; AID 686976; inhibition, % at 11.5 µM; 1,900 tested, 17% active; Recombinant CCHFV vOTU, Pep-AMC fluorescence
PrPC TRFRET cf: confirmation of inhibitors of cell surface human prion protein | cell surface PrPC level, TR-FRET | inhibition, % at 13.8 µM | AID 743200 | 1,500 tested, 65% active | shares compounds with PrPC TRFRET; in the data active = inhibition above about 25%
LD9 cytotox: kills or reduces viability of LD9 cells in PrPc counter-screen; 1,500 tested, 29% active; LD9 cells cytotoxicity, luminescence viability; shares compounds with PrPC TRFRET; inhibition, % at 13.8 µM; in the data active = inhibition above about 9.5%
An asterisk follows results filed as active; i = inactive; x = no result shown. Cut-off read from the data, not from the text of the source, unless noted: active = inhibition above about 30%; inactive = the rest.

SMILES	PrPC TRFRET	Yp Topo-I inh	VHR inh abs	CCHF vOTU inh-1	BH1578 lux ind	MazEF act	PrPC TRFRET cf	LD9 cytotox	others
Cc1ccc(OC(C)C(=O)N(C)c2ccccc2)c([N+](=O)[O-])n1 (centres undefined)	2.7	-10.8	x	0.0	-3.1	4.5	x	x
CCc1noc(C)c1C(=O)N(C)CC(=O)Nc1ccc(Br)cc1C	-4.3	6.4	x	-2.3	-0.3	-1.1	x	x
O=C1c2cccnc2C(=O)N1CO	-1.4	7.0	14.3	2.3	i	10.4	x	x
COC(=O)c1cc2c(c3c4cc(OC)ccc4n(S(=O)(=O)c4cccc(C)c4)c13)C(=O)N(Cc1ccccc1OC)C2	5.5	x	x	-4.0	x	x	x	x
Cc1nc2ccccc2nc1SCC(=O)N1CCC(C)CC1	55.4*	21.1	10.6	15.7	-0.4	-9.3	50.2*	4.7
O=S(=O)(c1ccccc1)N(CC(F)(F)F)c1ccc(C(O)(C(F)(F)F)C(F)(F)F)cc1	32.9*	-8.9	x	34.0*	-0.1	x	13.6	-3.1	CCHF vOTU inh-2=-0.2
CCOC(=O)c1c(NC(=O)COc2ccccc2C#N)sc2c1CC(C)(C)NC2(C)C	116.7*	-4.4	-9.1	0.4	i	7.9	104.3*	30.8*
S=c1nc(C2CCCCC2)[nH]c2ccccc12	31.8*	7.1	13.9	-3.4	-1.6	4.5	38.0*	-6.4
COc1ccc(C(=O)Nc2ccc(-c3cn4ccsc4n3)cc2)cc1S(=O)(=O)N1CCOCC1	77.4*	14.3	18.8	-0.8	-5.8	-6.2	51.4*	-2.6
COCCn1c(=O)[nH]c(=O)c2c1nc(-c1ccc(-c3ccc(Cl)cc3[N+](=O)[O-])o1)n2Cc1ccccc1	-13.7	41.5	13.6	11.4	-0.4	6.2	x	x
CC1CCN(C(=O)CSc2nc3ccccc3s2)CC1	1.2	2.3	1.6	-4.4	5.3	-6.7	x	x
Nc1ccc2c(c1)C(=O)C(=O)c1ccccc1-2	64.0*	-24.1	16.6	100.6*	-0.5	-0.5	61.2*	99.3*	CCHF vOTU inh-2=97.3*
CCCCCCCCCCCCCCCC[n+]1cccc2ccccc21	40.2*	3.2	1.1	43.7*	-0.3	-1.6	50.5*	54.5*	CCHF vOTU inh-2=70.0*
CCCN(CC(=O)Nc1ccccc1C)C(=O)C1CCN(S(=O)(=O)c2ccc(C)c(C)c2)CC1	-6.5	5.2	x	5.7	-0.3	5.3	x	x
CCCCCCCCCCCCCCCC[n+]1ccccc1	27.7*	-20.9	x	37.5*	-0.4	-19.6	39.5*	36.1*	CCHF vOTU inh-2=36.7*
O=C(Nc1ccccc1Cl)c1cc(C2CCCCN2S(=O)(=O)c2ccccc2)on1 (centres undefined)	5.9	25.7	x	9.2	-0.1	x	x	x
CCNc1nc(NC(C)(C)C)nc(N2CCCC2)n1	15.4	2.0	13.3	6.8	-9.8	4.2	x	x
CC(=O)OC1C(O)C(C)OC(OC2C(OC(=O)C3CCC4C(C3)OC3(CC(OC(=O)/C=C/c5ccccc5)C(C)CO3)C43CO3)OC(C)C(O)C2OC(C)=O)C1O (centres undefined)	86.3*	27.3	x	-1.3	i	13.4	98.0*	66.7*
Cc1cc(C)cc(NC(=O)C2(C(=O)C3CC3)CC(c3ccccc3C(F)(F)F)=NO2)c1 (centres undefined)	7.8	x	x	5.6	x	x	x	x
CCCCCCCCN1C(=O)[C@@H](CC(=O)NCCCOCCCC)C[C@@]2(C(=O)OC)C1=C[C@H](C1CCCC1)O[C@@H]2C	6.5	x	x	8.4	x	x	x	x
NC(=O)C1CCN(C(=O)c2ccc3nc(-c4ccccc4)c(-c4ccccc4)nc3c2)CC1	47.0*	17.8	-9.3	-72.5	0.7	4.6	53.1*	-1.8
COc1ccc(S[C@]2(C(=O)N3CCN(c4ncccn4)CC3)CC(=O)N(c3ccc4ccccc4c3)[C@@H]2c2ccc(OC)cc2)cc1	-9.0	x	x	-5.0	x	x	x	x
Cc1ccccc1CN1[C@@H](CC(C)C)COc2cc(Br)ccc2S1(=O)=O	4.3	x	x	18.8	x	x	x	x
CCN(c1cccc(C(F)(F)F)c1)S(=O)(=O)c1ccc2c(c1)CCN2C(C)=O	79.8*	5.0	6.3	41.7*	i	-10.1	17.9	-4.1	CCHF vOTU inh-2=2.1
CCOC(=O)[C@@]12CN(C(=O)OC(C)(C)C)CC=C1N(Cc1ccc(OC)cc1)C(=O)[C@H]2CC(=O)NCCC(C)C	-0.7	x	x	18.8	x	x	x	x
SMILES	PrPC TRFRET	Yp Topo-I inh	VHR inh abs	CCHF vOTU inh-1	BH1578 lux ind	MazEF act	PrPC TRFRET cf	LD9 cytotox	others
COCCN1C(=O)COc2ccccc2C1C(=O)NC1CCCCC1 (centres undefined)	6.6	x	x	-0.5	x	x	x	x
CSC1=N/C(=C\c2ccc(F)cc2)C(=O)S1	9.5	-10.3	13.6	15.1	i	-3.9	x	x
CCc1ccc(C(=O)NNc2ccc(Cl)cc2)cc1	30.8*	-0.3	5.9	21.8	0.5	-12.7	42.9*	3.0
C[C@H]1COc2cccc(N3CCSCC3)c2S(=O)(=O)N1C	-4.4	x	x	-10.9	x	x	x	x
Oc1c(CN2CCCCC2)cc(Br)c2cccnc12	31.9*	-17.9	2.5	69.8*	-0.4	-2.1	3.6	16.1*	CCHF vOTU inh-2=-6.5
O=C1OCCC1Sc1ncnc2sc3c(c12)CCC3 (centres undefined)	56.1*	5.4	4.4	4.2	i	-1.8	63.7*	-5.7
CC1OC(CC(=O)O)CC2=C1C(=O)c1c(O)cccc1C2=O (centres undefined)	71.1*	-11.9	x	92.9*	i	-7.3	86.1*	97.9*	CCHF vOTU inh-2=98.2*
CC(C)Cc1ccc(C(C)C(=O)Nc2ccc(O)cc2)cc1 (centres undefined)	27.8*	-3.3	22.5	29.6*	i	-2.8	20.9	-0.5	CCHF vOTU inh-2=2.4
O=C(Nc1ccc2c(c1)OCO2)c1cc(C2CCCCN2S(=O)(=O)c2cccs2)on1 (centres undefined)	57.5*	6.9	x	-0.6	-0.1	x	47.7*	2.3
CC1CCCN(C(=O)CSc2cnc3ccccc3n2)C1 (centres undefined)	38.8*	23.8	2.1	-5.9	-1.7	-1.3	71.0*	-0.4
O=C1C(=O)N(CCCn2ccnc2)C(c2ccc(Cl)cc2)/C1=C(\O)c1ccc2c(c1)OCCO2 (centres undefined)	31.6*	3.4	-14.4	47.8*	-0.2	-5.5	12.5	-4.1	CCHF vOTU inh-2=-12.4
C=CCNc1nc2ccccc2nc1NS(=O)(=O)c1ccc(OC)cc1	0.7	4.6	6.9	-28.9	i	0.9	x	x
Cc1ccc(NC(=O)CSc2ncnc3ccccc23)cc1S(=O)(=O)N1CCCCC1	47.6*	20.4	5.1	7.6	-0.2	18.8	76.0*	-5.6
O=C(c1ccccc1)c1nc2ccccc2n(CCCn2c(=O)c(C(=O)c3ccccc3)nc3ccccc32)c1=O	-1.7	8.7	34.5	-6.6	i	-1.2	x	x

Compound activity deposited in PubChem by several laboratories.
